Where “and” joins values, the source holds several entries; their conditions need not be identical. Equal values may be shown once. Calls of active or inactive are those of the source. Unless noted, the rule behind the calls is not given here.

The source of these data is PubChem BioAssay.

Assay [1] is described as follows: compounds altering circadian rhythm period length – cell-based, LOPAC library, luminescence reporter (AID 2774).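 Note: values are relative to mean of DMSO wells on each plate.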 As to conditions: circadian reporter cells, at 7 µM, actives lie on both sides.
Assay [2] has as its system Hepatitis C virus NS3 helicase. The experiment in a line: blockers of NS3h binding to ssDNA – biochemical, fluorescence polarization, LOPAC1280 library, primary screen (AID 687035; in the data active = inhibition above about 37%). To be noted: Purified HCV NS3 helicase, Cy5-dT15 ssDNA binding fluorescence polarization; stronger effect = higher value; concentration not given here.
Assay [3] is described as follows: compounds altering Cy5-DNA-NS3h complex signal – biochemical, LOPAC1280, artefact control for HCV NS3 helicase inhibitor project (AID 687037). To be noted: Cy5-DNA-NS3h complex fluorescence interference counterscreen.
The test system of assay [4] is Aerobactin synthetase IucA (Klebsiella pneumoniae). Briefly: inhibition of K. pneumoniae IucA enzyme – biochemical, Tocris library, absorbance (AID 1345561).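 Note: 100% = enzyme without compound and 0% = no enzyme.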 To be noted: purified IucA enzyme assay, absorbance (OD) read-out; stronger effect = lower value;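 tested at 8 µM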.
A short description of assay [5]: viability loss with induced miR-34 in A549 – imaging, A549 dox-inducible miR-34, nuclei and caspase counts, primary screen (AID 1347080;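 active = compounds whose cell count with miR-34 switched on is under 0.7 times the count with it off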). To be noted: A549 miR-34 inducible, Hoechst nuclei count, 48 h.
The nature of assay [6]: blockers of cellular phospholipid synthesis – cell-based, LOPAC library, screen 4, primary screen (AID 1347384). As to conditions: animal cells, phospholipid biosynthesis inhibition screen; at 10 µM.
Assay [7] is described as follows: galactose survival enhancers in mitochondrial complex I cybrids – cell-based, galactose medium, ATP luminescence, primary screen (AID 1645843;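 active = z-score of at least 1.8 in each of two replicates, scored against plate mean and spread of sample wells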;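 note: positive z means more ATP and so rescue of galactose-driven cybrid death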). To be noted: complex I mutant cybrid cells, 72 h, stronger effect = higher value.
Assay [8] is described as follows: MELAS cybrid and Rieske KO viability enhancers – cell-based, MELAS cybrids, Rieske KO mouse fibroblasts, CellTiter-Glo, primary screen (AID 1508586;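 active = mean z-score across replicates of 1.96 or higher in either the MELAS or the Rieske mutant cell line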;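 note: z relative to plate mean and SD of compound and empty wells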). To be noted: low glucose.
The nature of assay [9]: growth inhibition, single agent or in combination, cell-based, chromothripsis tumors, cisplatin or BGB combos (AID 1671449; in the data active = inhibition above about 80%;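 note: cells exposed for 96 hours; 0% = vehicle DMSO and 100% = killing by high DMSO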). To be noted: LFS_MB_P medulloblastoma cells.
Assay [10] can be described thus: growth inhibition, single agent and combos, cell-based, chromothripsis tumors, cisplatin or BGB combos (AID 1671450; in the data active = inhibition above about 80%;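 note: cells exposed to compound for four days; 0% = vehicle DMSO and 100% = cell killing by high DMSO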). To be noted: HDN33 neuroblastoma cells, stronger effect = higher value.
Assay [11] can be described thus: growth inhibition, single agents and combos, ICB984, cell-based, cisplatin or BGB combos, synergistic combos for chromothripsis tumors (AID 1671451).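 Note: cells exposed for 96 hours before readout; 0% = vehicle DMSO and 100% = killing by high DMSO.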 As to conditions: ICB984 medulloblastoma cells, drug combinations, stronger effect = higher value.
Assay [12] can be described thus: growth inhibition, single agents and combos, HTB85, cell-based, BGB or cisplatin IC20 combos, synergistic combos for chromothripsis tumors (AID 1671453; in the data active = inhibition above about 80%;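 note: cells exposed for 96 hours before readout; 0% = vehicle DMSO and 100% = high DMSO killing control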). To be noted: HTB85 osteosarcoma cells, drug combinations, stronger effect = higher value.
Assay [13] in a line: compounds altering viability of human ES cells (AID 493140).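 Note: cells exposed to compounds for four days before counting.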 As to conditions: human embryonic stem cell survival screen; stronger effect = higher value.
Assay [14] is described as follows: P. berghei load reduction in hepatocytes – cell-based, HepG2, luciferase luminescence, HepG2 viability, primary screen (AID 624349; in the data active = parasite load remaining mostly below about 12%, no sharp cut-off; inactive = mostly above about 10%;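 note: 100% = mean of DMSO negative control wells on the same plate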). To be noted: P. berghei liver stage in HepG2, luciferase luminescence, concentration not given here; parasite load remaining: stronger effect = lower value; viability: measured here: HepG2 viability without parasites.
The mark [15] stands for this setting: stronger effect = lower value, cell number ratio, induced over uninduced.
The mark [16] stands for this setting: measured here: relative caspase fold change +Dox/-Dox.
[17] abbreviates: measured here: total cells with miR-34 induction, stronger effect = lower value.
Where [18] appears, read: measured here: total cells without miR-34 induction.
[19] abbreviates: MELAS cybrid survival, CellTiter-Glo 48 h, stronger effect = higher value.
Setting [20] is: Rieske KO mouse fibroblast survival, CellTiter-Glo 72 h.

With `Cc1cccc(/C=C/c2ccccc2)n1`, in [1], the period change is 0.01 h (inactive). The inhibition in assay [2] is 0% (inactive). The fluorescence ratio (interference) in assay [3] is 1 (inactive). In addition, the remaining activity in [4] was 108% (inactive). For the same compound, the fold change is 0.995 (inactive) and 0.915 (inactive) in assay [5] (setting [15]); 1.79 and 0.591 in assay [5] (setting [16]). The cell count was 9190 and 8490 in [5] (setting [17]); 9240 and 9280 in assay [5] (setting [18]). In assay [6], the outcome was inactive. Also, in assay [7], the z-score was 1.12 (inactive) and 0.09 (inactive).

For `O=C(Nc1ccncc1)c1cc([N+](=O)[O-])ccc1Cl`, the inhibition was 0% (inactive) in assay [2]; -6.15% (inactive) in assay [9] (at 0.5 µM, stronger effect = higher value); -50.3% in assay [9] (measured here: combination with BGB IC20, at 0.005 µM); -79.8% in assay [9] (measured here: combination with BGB IC40, at 0.005 µM); -56.1% in [9] (measured here: combination with BGB IC40, at 0.05 µM); -30.4% in assay [9] (measured here: combination with cisplatin, at 0.5 µM, stronger effect = higher value). Further, the inhibition in assay [9] (measured here: combination with cisplatin, at 5 µM, stronger effect = higher value) is -22.9%; in assay [10] (BGB combo, at 5 µM), -13.6%; in [10] (at 0.5 µM), 1.6% (inactive); in assay [10] (cisplatin combo, at 5 µM), 3.19%; in assay [10] (measured here: with BGB IC20 combination, at 0.5 µM), -13.6%; in [10] (measured here: with cisplatin IC20 combination, at 0.5 µM) it was 24.4%. The inhibition in assay [10] (single agent, at 5 µM) is -14.1%; in [11] (BGB IC20 combo, at 0.005 µM), -18%; in assay [11] (BGB IC40 combo, at 0.005 µM) it was -35.6%; in [11] (BGB IC40 combo, at 0.05 µM) it was 0.746%; in assay [11] (at 0.5 µM), -34.7% (inactive); in [11] (cisplatin combo, at 0.05 µM), -4.27%. Moreover, the inhibition in assay [11] (cisplatin combo, at 0.5 µM) was -45.9%; in assay [11] (cisplatin combo, at 5 µM) it was -23.5%; in assay [11] (measured here: 5 uM single agent, at 5 µM), -11.4%; in assay [12] (at 0.5 µM), -15.1% (inactive); in assay [12] (measured here: with BGB IC20, at 0.5 µM), -10.2%; in assay [12] (measured here: with BGB IC20, at 5 µM), 1.89%. In addition, the inhibition in assay [12] (measured here: with cisplatin IC20, at 0.5 µM) was -20.9%; in assay [12] (measured here: with cisplatin IC20, at 5 µM), -16.5%; in [12] (single agent, at 5 µM) it was -8.5%. The fluorescence ratio (interference) in [3] was 1 (inactive). Besides, the remaining activity in assay [4] was 127% (inactive). The call in assay [6] was inactive. For the same compound, the z-score in [8] (setting [19]) is 0.0073 (inactive); in [8] (setting [20]) it was -0.438; in assay [7], -1.12 (inactive) and -0.63 (inactive).

On to `O=S(=O)(c1ccccc1)N(CC(F)(F)F)c1ccc(C(O)(C(F)(F)F)C(F)(F)F)cc1`, for which the remaining activity in assay [4] is 101% (inactive). Also, the fold change in [5] (setting [15]) is 0.946 (inactive) and 1.36 (inactive) and 0.863 (inactive); in assay [5] (setting [16]), 0.813 and 0.647 and 1.59. The cell count is 5490 and 6260 and 4300 in assay [5] (setting [17]); 5810 and 4590 and 4980 in assay [5] (setting [18]). Further, the z-score in assay [8] (setting [19]) is -0.346 (inactive); in assay [8] (setting [20]), -0.159; in assay [7] it was -0.605 (inactive).

Take `O=C(NCCNCC(O)COc1ccc(O)cc1)N1CCOCC1` (stereo not drawn): the period change in assay [1] was -0.145 h (inactive). The survival in assay [13] was 3.92 (inactive). In addition, the parasite load remaining in assay [14] is 67.2% (inactive) and 53.1% (inactive). Besides, in [14], the viability is 92.7% and 101%. Further, in assay [4], the remaining activity was 86.3% (inactive). The fold change in [5] (setting [15]) was 0.933 (inactive) and 0.982 (inactive) and 0.986 (inactive); in assay [5] (setting [16]) it was 1.12 and 0.678 and 0.984. Moreover, the cell count in [5] (setting [17]) is 9570 and 9500 and 10300; in [5] (setting [18]), 10300 and 9670 and 10400. For the same compound, the z-score was 0.558 (inactive) and 0.821 (inactive) in assay [8] (setting [19]); -0.323 and 0.721 in [8] (setting [20]); 1.45 (inactive) and 0.315 (inactive) in [7].
